# Bioassay records: PubChem BioAssay, The Scripps Research Institute Molecular Screening Center
# ADAM10 inh: ADAM10 inhibition, QFRET primary screen | O14672 | recombinant ADAM10, EDANS/DABCYL FRET peptide cleavage, 3 h | inhibition, % at 7 µM | 370,000 tested, 0.62% active;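 active means inhibition above a per-campaign cutoff equal to the mean of compounds falling between control-based bounds plus 3 SD, cut at about 20% in these data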;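 further: 0% = DMSO wells while the 100% control is not disclosed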
# PLCb3 inh: inhibitors of human phospholipase C beta3; 370,000 tested, 0.18% active; inhibition, % at 12.2 µM; Purified PLC-beta3, fluorogenic substrate, fluorescence; Q01970; AID 720704; in the data active means inhibition above about 11%;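 further: 0% = median of compound wells on plate and 100% = full blocker control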
# ADAM17 inh: inhibitors of human ADAM17 | 370,000 tested, 0.83% active | AID 720648 | recombinant ADAM17, EDANS/DABCYL FRET peptide cleavage | inhibition, % at 6.95 µM;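 active means inhibition above the mean of compounds lying between control limits plus 3 SD, set per campaign, cut at about 8.5% in these data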;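 further: 0% = DMSO-only wells as the low control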
# PLC-gamma1 inh: blocks human PLC-gamma1 enzyme activity; purified PLC-gamma1, fluorogenic substrate, fluorescence; 370,000 tested, 0.84% active; P19174; inhibition, % at 12.2 µM; AID 720700; in the data active means inhibition above about 9.5%
# proKLK7 act: proKLK7 (human) activation, primary screen; P49862; purified proKLK7, EDANS-DABCYL substrate fluorescence; 100% is mature enzyme control, 0% vehicle; activation, % at 7 µM; 370,000 tested, 0.9% active;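 active means activation above the mean of all tested compounds plus 3 SD, computed per campaign excluding outliers beyond control limits, cut at about 13% in these data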
# ADAM10 ctr: ADAM10 inhibition, counter-screen for ADAM17 exosite hits. shares compounds with ADAM17 inh. recombinant ADAM10, EDANS/DABCYL FRET peptide cleavage, 3 h. inhibition, % at 6.95 µM. 2,900 tested, 47% active. AID 743256;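 active means mean inhibition over the triplicate runs exceeds the activity threshold set in the earlier primary screen, cut at about 20% in these data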;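 further: 0% = DMSO wells and 100% = marimastat wells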
# ADAM17 confirm: confirmation of inhibitors of human ADAM17 | 2,900 tested, 65% active | shares compounds with ADAM17 inh | inhibition, % at 6.95 µM | AID 743257 | recombinant ADAM17, EDANS/DABCYL QFRET peptide cleavage;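 active means mean inhibition across replicates above the hit cutoff set in the primary screen, cut at about 8.5% in these data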;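 further: 0% = DMSO wells and 100% = marimastat wells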
# Numbers without * were called inactive; i = inactive; nt = no result given. In the library only some 2.9% were active in any assay of this set; here they are far more common.
SMILES,ADAM10 inh,PLCb3 inh,ADAM17 inh,PLC-gamma1 inh,proKLK7 act,ADAM10 ctr,ADAM17 confirm
Cc1ccc(C)c(C(=O)OCC(=O)Nc2cccc(S(=O)(=O)N3CCCCC3)c2)c1,8,-5,12*,3,0,32*,19*
Cc1cccc(NC(=O)c2nc[nH]c2C(=O)N[C@@H](CC(C)C)C(=O)OC(C)(C)C)c1,19,2,11*,0,0,30*,16*
O=C(Nc1ccc2c(c1)OCCO2)c1[nH]c(C(F)(F)F)nc1-c1ccccc1,-9,-3,-4,-2,0,nt,nt
Cc1ccc(NC(=O)c2cc(S(=O)(=O)NCCC3=CCCCC3)ccc2F)cc1,23*,1,14*,8,0,34*,18*
O=C1C(NC(=O)N2c3ccccc3C=Cc3ccccc32)CCCCN1Cc1cccc(C(F)(F)F)c1 (stereo not drawn),14,-3,5,0,0,nt,nt
COc1ccc(C)cc1NC(=O)NNC(=O)C(C)Oc1ccc([N+](=O)[O-])cc1 (stereo not drawn),16,-5,9.0*,6,0,13,9.0*
COC(=O)[C@]12C[C@H](CC(=O)NCc3cccc(C(F)(F)F)c3)C(=O)N(Cc3ccc4c(c3)OCO4)C1=C[C@H](C(C)(C)C)O[C@@H]2C,19,8,13*,0,-1,54*,19*
O=C1NC[C@H](CCCCN2C[C@H](Cc3ccccc3)N(CCc3ccc(O)cc3)C(=O)C2=O)N(CC2CCCCC2)C1=O,-5,3,-2,-2,0,nt,nt
COc1ccc(C2=Nn3c(nnc3-c3ccccc3F)SC2)cc1OC1CCCC1,27*,5,11*,5,1,24*,17*
CC#CC(=O)N[C@H]1CC[C@@]23CCCN2C(=O)CCC[C@H]3[C@H]1C,5,1,2,-3,nt,nt,nt
CCCC(=O)N1CCC[C@]2(CC[C@H](CCC#N)O2)C1,-4,-3,1,-1,0,nt,nt
CCN(CC)S(=O)(=O)c1cc(NC(=O)C(C)N2CCc3ccccc32)ccc1C (stereo not drawn),18,3,10*,1,0,10,7
O=C(NCc1ccccc1Cl)c1nnc(CS(=O)(=O)c2ccccc2)o1,17,5,11*,2,-1,-2,-1
CCCc1cc(C(=O)N2CCN(c3ccc(C(F)(F)F)cn3)CC2)sc1C,16,-6,12*,5,1,21*,14*
CCCN1CCc2nc(SCC(=O)Nc3ccc(C)c(Cl)c3)[nH]c(=O)c2C1,-13,-7,-7,-5,0,nt,nt
CCCCCCCCN1CN2Cc3ccccc3C2CS1(=O)=O (stereo not drawn),6,-4,0,-5,1,nt,nt
CCC(C)NCCCOc1cc(Cl)ccc1Cl (stereo not drawn),2,2,1,1,0,nt,nt
CCN(CC(=O)NCc1ccc(F)cc1)CC(=O)Nc1cc(S(=O)(=O)N(C)C)ccc1C,-2,-6,0,-3,1,nt,nt
CCCCOC(=O)c1ccc(N/C(=N\S(=O)(=O)c2ccccc2)c2ccccc2)cc1,18,1,1,3,1,nt,nt
COc1cc2c(c(O)c1OC)-c1c(cc(OC)c(OC)c1OC)C[C@@H](C)[C@@H](C)C2,-2,1,8.8*,3,-1,13,7
COc1ccc(CCNS(=O)(=O)c2ccc(N3CCCC3=O)cc2)cc1,12,6,12*,7,0,-4,-2
CCCCNS(=O)(=O)CC1NCc2cc(OC)ccc21 (stereo not drawn),-49,-26,-17,-22,-1,nt,nt
C=CCN1[C@H](C)COc2cc(N3CCCC3)ccc2S1(=O)=O,-2,-2,-1,-3,0,nt,nt
CCOC(=O)N1CCN(C(=O)C[C@H]2C[C@@]3(C(=O)OC)C(=C[C@H](C(C)C)O[C@@H]3C3CC3)N(Cc3ccc(Cl)cc3Cl)C2=O)CC1,6,0,9.2*,7,1,18,12*
CCOC(=O)/C(C#N)=C/Nc1cc(OC)ccc1OC,-6,-47,-1,-44,-1,nt,nt
SMILES,ADAM10 inh,PLCb3 inh,ADAM17 inh,PLC-gamma1 inh,proKLK7 act,ADAM10 ctr,ADAM17 confirm
O=C(Nc1ccc(OC(F)(F)F)cc1)Nc1c(-c2ccc(F)cc2)nc2ncccn12,-16,-31,-6,-25,-3,nt,nt
O=C(Cn1nnc(-c2ccc(N3CCOCC3)cc2)n1)c1ccc(F)cc1,-4,-2,-1,-3,0,nt,nt
CCOC(=O)c1cc2c(=O)n3ccccc3nc2n(Cc2ccco2)c1=NC(=O)c1ccccc1OCC,i,i,i,-411,11,nt,nt
O=C(CCc1ccncc1)N1CCCC(Nc2ccc(F)cc2)C1 (stereo not drawn),-3,-3,0,-4,-1,nt,nt
Cc1ccc(-c2csc(NC(=O)Cn3cnc4c3c(=O)n(C)c(=O)n4C)n2)cc1C,-8,-4,-2,-3,4,nt,nt
COc1ccc(CCNC(=O)c2cc(-c3ccco3)nc3ccccc23)cc1,16,-54,9.5*,-17,-1,i,-271
Cc1ccc(C(=O)NCC(=O)OCc2nc3sc(C)c(C)c3c(=O)[nH]2)cc1,-8,0,0,0,0,nt,nt
Cc1cccc(OC(=O)Nc2ccc(C(=O)O)c(O)c2)c1,-21,-2,-5,0,0,nt,nt
C=CCn1c(-c2csc3c2CCC(C)C3)n[nH]c1=S (stereo not drawn),6,1,11*,1,1,18,13*
O=C(NCCn1cc(SCc2ccc(F)cc2)c2ccccc21)c1c(F)cccc1F,12,-2,9.3*,-2,0,41*,21*
C/C=C/C(=O)OCC(=O)Nc1nc2ccc(C)cc2s1,16,3,9.3*,9,-1,-11,-2
COC(=O)[C@]12CCCCC=C1N(Cc1ccc3c(c1)OCO3)C(=O)[C@H](CC(=O)N1CCSCC1)C2,-12,0,-6,-2,0,nt,nt
O=C(Nc1nccs1)c1ccccc1Br,0,-3,-3,-1,0,nt,nt
CC(=O)Nc1cccc(NC(=O)c2cccc(S(=O)(=O)N3CCN(Cc4ccccc4)CC3)c2)c1,19,-4,20*,5,0,15,12*
O=C(CSc1nnc(-c2cnccn2)n1-c1ccccc1)c1ccccc1Br,2,2,5,-5,0,nt,nt
O=C(CN1CCN(Cc2ccccc2)CC1)Nc1cccc(S(=O)(=O)N2CCCCCC2)c1,14,4,8.9*,3,0,22*,11*
